Rows were chosen to be rich in hits. Some 7.5% of all compounds tested hit in one or more screens of this group.
Rab9 promoter act: qHTS Assay for Rab9 Promoter Activators; AID 485297, 2010; Huh7 Rab9 promoter-luciferase reporter, luminescence, 24 h; Potency, µM (top dose mostly 9.22 µM), actives largely listed as activators; 2.8% of 320,000 active; further: nearly all actives have a fitted effect of over 60% in size
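Luminescence read-out: Huh7 cells stably expressing Rab9-luciferase, treated 24 h with compound at 37 °C, then lysed with luciferase reagent for 10 min at ambient before reading.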
NPC1 prom act: qHTS Assay for NPC1 Promoter Activators; 2.4% of 320,000 active; AID 485313, 2010; Potency, µM (doses to about 9.22 µM), usual class: activators; Huh7 NPC1 promoter luciferase reporter, 24 h; further: nearly all actives have a fitted effect of over 60% in size
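Stable NPC1-promoter luciferase Huh7 line; cpd (DMSO) 24 h, 37 °C, 5% CO2; Amplite luciferase reagent 10 min RT; luminescence readout. qHTS format.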
FLuc modulator: qHTS profiling assay for firefly luciferase inhibitor/activator using purifed enzyme and Km concentrations of substrates (counterscreen for miR-21 project). Luciferin 4-monooxygenase (Photinus pyralis), P08659. 6.9% of 360,000 active. purified FLuc, Km substrates, luminescence inhibition. AID 588342, 2011. Potency, µM (highest dose often 57.5 µM), hits mostly inhibitors; further: nearly all actives have a fitted effect of over 55% in size
Target sequence (P08659 whole entry, looked up): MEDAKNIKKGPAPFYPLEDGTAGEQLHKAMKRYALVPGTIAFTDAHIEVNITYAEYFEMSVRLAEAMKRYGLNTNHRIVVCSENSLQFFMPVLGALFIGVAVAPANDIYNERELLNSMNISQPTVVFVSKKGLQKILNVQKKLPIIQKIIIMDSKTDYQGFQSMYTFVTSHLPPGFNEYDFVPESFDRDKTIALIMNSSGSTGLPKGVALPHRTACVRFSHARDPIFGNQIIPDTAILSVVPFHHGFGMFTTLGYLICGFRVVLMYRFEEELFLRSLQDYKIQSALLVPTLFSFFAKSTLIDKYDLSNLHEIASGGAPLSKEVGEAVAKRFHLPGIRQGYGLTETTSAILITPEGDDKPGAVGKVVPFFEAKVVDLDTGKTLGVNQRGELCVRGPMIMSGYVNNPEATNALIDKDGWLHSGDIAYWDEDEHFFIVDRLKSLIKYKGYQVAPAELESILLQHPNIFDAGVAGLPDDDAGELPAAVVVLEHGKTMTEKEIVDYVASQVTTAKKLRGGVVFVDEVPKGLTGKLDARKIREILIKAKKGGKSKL
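Purified P. pyralis luciferase, 10 nM final, with Km-level 10 uM D-luciferin and 10 uM ATP in 50 mM Tris acetate pH 7.5, 10 mM Mg acetate, 0.01% Tween-20, 0.05% BSA; 6-point qHTS titration about 60 µM downward; luminescence read.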
ELG1 genotox: qHTS screen for small molecules that induce genotoxicity in human embryonic kidney (HEK293T) cells expressing luciferase-tagged ELG1; HEK293T ELG1-luciferase reporter, luminescence, 16 h; Potency, µM (highest dose often 46 µM), hits mostly activators; 1.3% of 330,000 active; AID 504466, 2011; further: nearly all actives have a fitted effect of over 60% in size
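Reporter readout depends on ELG1 protein level, which increases with genetic stress. After 16 hr compound exposure at 37 °C, luciferase activity was quantified using ONE-Glo.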
SMN2 splice up: qHTS Assay for Enhancers of SMN2 Splice Variant Expression; Potency, µM (series often up to 46.1 µM), hits mostly activators; HEK293 SMN2-luciferase splicing reporter, luminescence, 30-36 h; AID 1458, 2008; 2.8% of 210,000 active; further: nearly all actives have a fitted effect of over 55% in size
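HEK293 cells carry an SMN2 […]–luciferase reporter in which exon 7 inclusion puts luciferase in frame. Cells were plated 10-12 h before compound addition, then incubated 30-36 h at 37C. ONE-Glo luminescence was read; sodium butyrate at 4.5 mM final served as control.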
Luc counter: Counterscreen for Luciferase (Kinase-Glo TM) Inhibition; Luciferin 4-monooxygenase (Photuris pensylvanica), Q27757; Kinase-Glo luciferase, ATP luminescence, 8 min; Potency, µM (doses to about 38.3 µM), actives largely listed as inhibitors; 0.28% of 200,000 active; AID 1379, 2008; further: nearly all actives have a fitted effect of over 60% in size
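Compounds were added to a substrate mix at pH 7.2 (50 mM imidazole, 10 uM ATP, within the enzyme's linear range), followed by Kinase-Glo detection reagent; luminescence was measured after 8 minutes at ambient temperature.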
Of the large screens only hits and unclear results are named; the others gave an inactive call. The call rests on the fitted dose curve; in most records, active means well fitted curve in the direction sought with a large enough effect; inconclusive means small, poorly fitted or top-dose-only effect, or another doubt; inactive means no such curve, though single readings can be large; an effect the other way counts as inactive or inconclusive.

Cc1cccc(/C=N\N=C\c2cccc(C)c2)c1	NPC1 prom act inconclusive, FLuc modulator 8.5µM (no result: SMN2 splice up, Luc counter)
CC(=O)c1cccc(N(CC(=O)NC2CCCCC2)C(=O)Cn2nnc(-c3ccccc3)n2)c1	none (no result: SMN2 splice up, Luc counter)
COc1ccc(/C=C/C(=O)c2ccccc2O)cc1CN1CCOCC1	none
COc1ccc(-c2noc(-c3cccc(OC)c3OC)n2)cc1	FLuc modulator 2.39µM, SMN2 splice up 12.6µM (no result: Rab9 promoter act, NPC1 prom act, ELG1 genotox, Luc counter)
CCCCNC(=O)NS(=O)(=O)c1ccc(NC(=O)CCC(=O)c2cccs2)cc1	none (no result: SMN2 splice up, Luc counter)
CCCCCCCC/C=C\CCCCCCCC(=O)OC[C@@H](O)COP(=O)(O)O	none (no result: Rab9 promoter act, NPC1 prom act, FLuc modulator, ELG1 genotox)
O=C(N/N=C/c1ccc(N2CCOCC2)s1)c1ccc(NS(=O)(=O)c2cccs2)cc1	FLuc modulator 27µM (no result: SMN2 splice up, Luc counter)
O=C(Nc1nc(-c2ccc(Cl)s2)cs1)c1ccco1	Rab9 promoter act 3.16µM, NPC1 prom act inconclusive, FLuc modulator 15.1µM, ELG1 genotox inconclusive, SMN2 splice up inconclusive
CCOc1ccc(-c2cc(-c3nc(-c4ccc(C)cc4)no3)[nH]n2)cc1	FLuc modulator 21.3µM (no result: Rab9 promoter act, NPC1 prom act, ELG1 genotox, SMN2 splice up, Luc counter)
O=C(OCC(=O)N1CCC(Cc2ccccc2)CC1)c1ccccc1	Rab9 promoter act inconclusive, FLuc modulator 12µM
CC1CCc2sc(C(=O)NC(C)C3CCCO3)cc2C1 (configuration not stated)	Rab9 promoter act inconclusive, NPC1 prom act inconclusive, FLuc modulator 10.7µM, ELG1 genotox inconclusive (no result: SMN2 splice up, Luc counter)
Cc1ccc(C)c(CN2C(=O)c3ccccc3S(=O)(=O)c3ccc(C(=O)N4CCN(c5ccccc5F)CC4)cc32)c1	none (no result: Rab9 promoter act, NPC1 prom act, ELG1 genotox, Luc counter)
C(=N\Nc1nn2cnnc2c2ccccc12)/c1ccco1	none
FC(F)(F)c1cnc(Sc2ncn[nH]2)c(Cl)c1	none
CCc1nnc(/N=C/c2c(O)n(-c3ccc(Cl)cn3)c(=O)c3ccccc23)s1	FLuc modulator 2.69µM
CC(C)(C)c1ccc(C(=O)NCc2nnc(SCC(=O)NC3CCCCC3)o2)cc1	FLuc modulator 19µM (no result: SMN2 splice up, Luc counter)
CCn1c(SCCOc2ccc(Cl)cc2)nnc1-c1cccs1	none
Cc1ccc(NC(=O)c2c(C)noc2C)cc1	none
COc1ccc(CN(C)C(=O)COC(=O)c2cc([N+](=O)[O-])ccc2N2CCCC2)c(OC)c1OC	none (no result: Rab9 promoter act, NPC1 prom act, FLuc modulator, SMN2 splice up, Luc counter)
O=C(CSc1ccc(-c2cccs2)nn1)Nc1cccc(F)c1	FLuc modulator 23.9µM (no result: Rab9 promoter act, NPC1 prom act, ELG1 genotox, SMN2 splice up, Luc counter)
NC(=S)N/N=C/c1ccc2cccc(OCc3ccccc3)c2n1	none (no result: SMN2 splice up, Luc counter)
C/C(=N\N=C(/N)c1nonc1N)c1ccc2c(c1)OCO2	Rab9 promoter act 0.89µM, NPC1 prom act 0.63µM, FLuc modulator 2.7µM, ELG1 genotox inconclusive (no result: SMN2 splice up, Luc counter)
CC(=O)C1=C(NC(=O)c2ccc(F)cc2)CC2C1C2(C)C (configuration not stated)	FLuc modulator 21µM
CC(=O)c1cccc(NC(=O)C2C3C=CC(C4CC34)C2C(=O)O)c1 (configuration not stated)	none
CC1=C(C(=O)OC2CCCCC2)C(c2ccc(F)cc2)NC(=O)N1 (configuration not stated)	none (no result: SMN2 splice up, Luc counter)
Cc1nnc(NC(=O)c2cccc(F)c2)s1	FLuc modulator inconclusive
N/C(=N\OC(=O)CCC1CCCCC1)c1cccc([N+](=O)[O-])c1	FLuc modulator 11µM
COc1ccc(-c2nc(-c3ccncc3)no2)cc1	Rab9 promoter act 0.562µM, NPC1 prom act 0.501µM, FLuc modulator 2.13µM, ELG1 genotox inconclusive (no result: SMN2 splice up, Luc counter)
Cc1cc(=O)oc2cc(OC(=O)c3ccco3)ccc12	FLuc modulator 17µM (no result: SMN2 splice up)
Cc1cccc(CCNc2nc3ccc(C)cc3n3cnnc23)c1	NPC1 prom act inconclusive, FLuc modulator 16.9µM, ELG1 genotox inconclusive (no result: SMN2 splice up, Luc counter)
Cc1ccc(N2CC(NC(=O)c3cc4ccccc4o3)CC2=O)cc1 (configuration not stated)	none (no result: Rab9 promoter act, NPC1 prom act, ELG1 genotox, SMN2 splice up, Luc counter)
